Laboratory results taken from PubChem BioAssay (Tox21).
Values joined by “and” are separate entries in the source; they are usually repeats but may differ in a detail not shown here. Equal values may be shown once. Inconclusive results are not listed. More than one record can exist for a structure, and the calls need not agree. Active and inactive are the calls of the source. Unless noted, the call rests on the fitted dose curve.

Experiments:
[1] = Nuclear factor erythroid 2-related factor 2/antioxidant responsive element (Nrf2/ARE) small molecule agonists: qHTS cell viability counter screen in human keratinocytes (AID 1919968; active means well fitted curve in the direction sought with a large enough effect in the repeat runs; an effect the other way counts as inactive or inconclusive; further: nearly all actives have a fitted effect of over 55% in size)
Summary of the method: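 Viability counter-screen: KeratinoSens reporter cells, DMSO-delivered compounds, 23 h at 37 C, CellTiter-Fluor fluorescence.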

[2] = Nuclear factor erythroid 2-related factor 2/antioxidant responsive element (Nrf2/ARE) small molecule agonists: luciferase reporter gene qHTS assay in human keratinocytes (AID 1919969); further: nearly all actives have a fitted effect of over 35% in size; further: potency means the concentration at half of the fitted maximal effect
[3] = molecular target: Gonadotropin-releasing hormone receptor (Homo sapiens) (UniProt P30968); experiment: Human gonadotropin-releasing hormone receptor (GnRHR) small molecule agonists, calcium flux assay in GnRHR-HEK293 cells (AID 1920063); further: nearly all actives have a fitted effect of over 35% in size
Summary of the method: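 Tox21-format agonist screen using human GnRHR-expressing HEK293 cells and a fluorescent calcium dye; kinetic 3-min fluorescence reading after compound addition, 15-point concentration series run in triplicate.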

[4] = molecular target: KiSS-1 receptor (Homo sapiens) (UniProt Q969F8); experiment: Human kisspeptin (KISS1R) small molecule agonists, calcium flux assay in KISS1R-HEK293 cells (AID 1920064; active means well fitted curve in the direction sought with a large enough effect in the repeat runs; an effect the other way counts as inactive or inconclusive)
Summary of the method: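 Intracellular calcium mobilization in KISS1R-HEK293 cells was recorded by fluorescence (Ex/Em 480/540) for 3 min following compound addition to cells pre-loaded 1 h with calcium dye.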

[5] = G protein-coupled receptor (GPCR) small molecule agonists, calcium flux assay: HEK293 wild type cell line counter screen (AID 1920065)
Summary of the method: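 In this agonist-mode screen, ATP is the positive control and DMSO the vehicle. Cells grow 18 h before a 1 h dye incubation at 37 C; signal is taken at Ex/Em 480/540 over 3 min.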

[6] = p53 small molecule agonists, cell-based qHTS assay with human liver microsomes (AID 1963577);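 further: p53 response element beta-lactamase reporter cells with liver microsomes plus NADPH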
Summary of the method: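 In this qHTS, p53 response-element beta-lactamase cells receive test compound together with a microsome/NADPH activating system (0.5 mg/mL final each) and are incubated 16 h at 37 C before LiveBLAzer fluorescence detection.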

[7] = p53 small molecule agonists, cell-based qHTS assay with rat liver microsomes (AID 1963578)
Summary of the method: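 Agonist mode in p53RE-bla reporter cells, with compounds co-incubated 16 h at 37 C alongside 0.5 mg/mL rat liver microsomes and 0.5 mg/mL NADPH (final), followed by a 2 h LiveBLAzer detection step.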

[8] = p53 small molecule agonists, cell-based qHTS assay with human liver microsomes: qHTS cell viability counter screen (AID 1963579); further: nearly all actives have a fitted effect of over 45% in size; further: potency means the concentration at half of the fitted maximal effect
Summary of the method: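 Metabolically activated exposure: compounds, human liver microsomes and NADPH (0.5 mg/mL final apiece) were added to p53RE-bla cells seeded 5 h earlier, left 16 h at 37 C, and then assessed for viability by CellTiter-Glo luminescence.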

[9] = p53 small molecule agonists, cell-based qHTS assay with rat liver microsomes: qHTS cell viability counter screen (AID 1963580); further: nearly all actives have a fitted effect of over 45% in size
Summary of the method: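 HCT-116 p53RE-bla, 4,000 cells/well, 5 h pre-incubation; cpd + rat liver microsomes 0.5 mg/mL + NADPH 0.5 mg/mL (final); 16 h, 37 C; CellTiter-Glo, 30 min RT; luminescence.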

[10] = p53 small molecule agonists, cell-based qHTS assay: qHTS cell viability counter screen (AID 1963581); further: nearly all actives have a fitted effect of over 45% in size
Summary of the method: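 Compounds are pinned onto HCT-116 p53RE-bla cells and left 16 h at 37 C. Following the reporter FRET read, ATP is quantified by CellTiter-Glo luminescence after 30 min at room temperature.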

[11] = p53 small molecule agonists, cell-based qHTS assay (AID 1963582; active means well fitted activation curve with a large enough effect in the signal ratio in the repeat runs, not every such curve was filed as active; the % refers to the signal ratio)
Summary of the method: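 Agonist activity was scored from beta-lactamase FRET fluorescence in p53RE-bla cells treated 16 h at 37 C with compounds in DMSO, substrate incubation being 2 h at room temperature.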

[12] = molecular target: 5-hydroxytryptamine receptor 2A (Homo sapiens) (UniProt P28223); experiment: 5-hydroxytryptamine receptor 2A (HTR2A) small molecule agonists, cell-based qHTS assay (AID 1963587); further: nearly all actives have a fitted effect of over 30% in size
Summary of the method: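 Kinetic calcium-flux fluorescence (2 min, 1 sec intervals) after compound addition in agonist mode. HTR2A-CHO cells were cultured 18 h, then dye-loaded 1 h at 37 C.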

[13] = molecular target: Muscarinic acetylcholine receptor M1 (Homo sapiens) (UniProt P11229); experiment: Cholinergic receptor muscarinic 1 (CHRM1) small molecule antagonists, cell-based qHTS assay (AID 1963588); further: nearly all actives have a fitted effect of over 40% in size
Summary of the method: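 CHRM1-CHO calcium-flux assay, antagonist mode. Cells were seeded 18 h, dye-loaded 1 h at 37 C and given compound for 5 min at RT, then acetylcholine was added at 50nM. FDSS fluorescence was read 3 min; 15 concentrations, three runs.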

[14] = molecular target: Muscarinic acetylcholine receptor M1 (Homo sapiens) (UniProt P11229); experiment: Cholinergic receptor muscarinic 1 (CHRM1) small molecule agonists, cell-based qHTS assay (AID 1963589); further: nearly all actives have a fitted effect of over 35% in size
Summary of the method: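 Stable CHRM1-CHO cells (human receptor) were incubated 18 h, dye-loaded for 1 h at 37 C and exposed to test compounds for agonist activity, with calcium-dependent fluorescence followed kinetically.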

[15] = cAMP Responsive Elements (CRE) small molecule agonists, cell-based qHTS assay (AID 1963590)
Summary of the method: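 FRET-based beta-lactamase readout (LiveBLAzer B/G, 2 h RT) quantified CRE activation in HEK 293T CRE-bla cells after 3 h treatment with DMSO-dissolved compounds.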

[16] = cAMP Responsive Elements (CRE) small molecule antagonists, cell-based qHTS assay (AID 1963591; active means well fitted inhibition curve with a large enough effect in the signal ratio in the repeat runs, not every such curve was filed as active; the % refers to the signal ratio)
Summary of the method: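 qHTS in CRE-bla HEK 293T cells: compound in DMSO, then 0.25 uM NKH477 (final), 3 h at 37 °C/5% CO2; beta-lactamase FRET read-out after 2 h substrate incubation.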

[17] = molecular target: Beta-2 adrenergic receptor (Homo sapiens) (UniProt P07550); experiment: Adrenergic beta2 receptor (ADRB2) small molecule antagonists, cell-based qHTS assay (AID 1963592); further: series mostly up to about 92 µM; nearly all actives have a fitted effect of over 50% in size
Summary of the method: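 Cells (CHO, stable ADRB2 overexpression) incubated 18-20hr at 37C; compounds added from DMSO; agonist mix (1nM isoproterenol, 100uM IBMX, 25uM Ro-20-1724) added; 0.5hr RT; d2-cAMP and anti-cAMP-cryptate added; 1hr RT; 665/615 nm read.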

[18] = molecular target: D(2) dopamine receptor (Homo sapiens) (UniProt P14416); experiment: Dopamine D2 receptor (DRD2) small molecule agonists, cell-based qHTS assay (AID 1963594); further: nearly all actives have a fitted effect of over 35% in size
Summary of the method: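 cAMP accumulation in DRD2-HEK293 cells measured by HTRF after 1 h detection; compounds added 10 min before NKH477 (200nM […]) forskolin-analogue stimulation, 30 min at room temperature, with Ro20-1724 present at 0.1 mM final.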

[19] = molecular target: D(2) dopamine receptor (Homo sapiens) (UniProt P14416); experiment: Dopamine D2 receptor (DRD2) small molecule antagonists, cell-based qHTS assay (AID 1963595; active means well fitted inhibition curve with a large enough effect in the signal ratio in the repeat runs, with a control signal flat; the % refers to the signal ratio)
Summary of the method: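 Antagonism was scored as restored cAMP in HEK293-DRD2 cells. These cells were stimulated with 200 nM NKH477 and 12 nM quinpirole for 30 min at room temperature, in the presence of 0.1 mM Ro20-1724.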

[20] = molecular target: 5-hydroxytryptamine receptor 2A (Homo sapiens) (UniProt P28223); experiment: 5-hydroxytryptamine receptor 2A (HTR2A) small molecule antagonists, cell-based qHTS assay (AID 1963586); further: nearly all actives have a fitted effect of over 45% in size
Summary of the method: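 Antagonist-mode intracellular calcium assay: DOI (4 nM) added after 5 min compound pre-incubation at room temperature to dye-loaded HTR2A-CHO cells. Fluorescence followed for 3 min, sampled every second.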
On the % scale 0 is the no-effect control and ±100 the full control effect.

Chain of 5-hydroxytryptamine receptor 2A (Homo sapiens) (P28223 whole entry, looked up): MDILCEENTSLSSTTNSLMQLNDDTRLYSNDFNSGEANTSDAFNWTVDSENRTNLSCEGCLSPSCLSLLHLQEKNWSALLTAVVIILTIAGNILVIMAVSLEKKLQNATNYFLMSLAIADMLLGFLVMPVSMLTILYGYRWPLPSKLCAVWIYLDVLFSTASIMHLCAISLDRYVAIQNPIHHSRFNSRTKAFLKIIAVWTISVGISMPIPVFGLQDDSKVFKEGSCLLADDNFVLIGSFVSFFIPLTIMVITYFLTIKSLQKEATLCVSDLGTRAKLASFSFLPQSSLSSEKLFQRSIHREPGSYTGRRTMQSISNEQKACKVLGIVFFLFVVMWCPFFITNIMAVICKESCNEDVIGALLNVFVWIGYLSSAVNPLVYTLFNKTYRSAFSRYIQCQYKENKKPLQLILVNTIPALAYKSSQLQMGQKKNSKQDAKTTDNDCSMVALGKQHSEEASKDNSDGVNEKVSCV
Chain of Beta-2 adrenergic receptor (Homo sapiens) (P07550 whole entry, looked up): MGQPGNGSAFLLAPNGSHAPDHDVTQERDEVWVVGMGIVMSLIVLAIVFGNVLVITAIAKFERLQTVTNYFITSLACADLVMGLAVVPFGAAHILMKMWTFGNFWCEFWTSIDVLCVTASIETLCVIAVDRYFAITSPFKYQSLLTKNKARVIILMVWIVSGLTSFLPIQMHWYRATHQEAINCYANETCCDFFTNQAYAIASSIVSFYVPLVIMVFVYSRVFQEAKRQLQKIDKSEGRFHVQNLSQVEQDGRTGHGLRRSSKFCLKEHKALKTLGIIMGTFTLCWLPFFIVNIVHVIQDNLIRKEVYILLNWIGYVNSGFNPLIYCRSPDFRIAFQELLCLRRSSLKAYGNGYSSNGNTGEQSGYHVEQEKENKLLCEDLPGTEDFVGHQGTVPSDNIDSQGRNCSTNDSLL
Chain of D(2) dopamine receptor (Homo sapiens) (P14416 whole entry, looked up): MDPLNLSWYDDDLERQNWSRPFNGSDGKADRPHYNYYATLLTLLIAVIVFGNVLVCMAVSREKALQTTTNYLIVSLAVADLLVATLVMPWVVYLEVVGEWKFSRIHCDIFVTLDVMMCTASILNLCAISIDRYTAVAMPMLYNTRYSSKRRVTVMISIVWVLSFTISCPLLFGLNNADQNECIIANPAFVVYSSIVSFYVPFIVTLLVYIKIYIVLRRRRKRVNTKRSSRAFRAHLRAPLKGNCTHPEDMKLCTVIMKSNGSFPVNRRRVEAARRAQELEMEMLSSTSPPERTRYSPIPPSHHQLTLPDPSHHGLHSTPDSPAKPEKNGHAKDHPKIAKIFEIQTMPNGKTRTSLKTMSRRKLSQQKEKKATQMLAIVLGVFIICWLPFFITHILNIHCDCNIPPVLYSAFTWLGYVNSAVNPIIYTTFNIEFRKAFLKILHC
Chain of Muscarinic acetylcholine receptor M1 (Homo sapiens) (P11229 whole entry, looked up): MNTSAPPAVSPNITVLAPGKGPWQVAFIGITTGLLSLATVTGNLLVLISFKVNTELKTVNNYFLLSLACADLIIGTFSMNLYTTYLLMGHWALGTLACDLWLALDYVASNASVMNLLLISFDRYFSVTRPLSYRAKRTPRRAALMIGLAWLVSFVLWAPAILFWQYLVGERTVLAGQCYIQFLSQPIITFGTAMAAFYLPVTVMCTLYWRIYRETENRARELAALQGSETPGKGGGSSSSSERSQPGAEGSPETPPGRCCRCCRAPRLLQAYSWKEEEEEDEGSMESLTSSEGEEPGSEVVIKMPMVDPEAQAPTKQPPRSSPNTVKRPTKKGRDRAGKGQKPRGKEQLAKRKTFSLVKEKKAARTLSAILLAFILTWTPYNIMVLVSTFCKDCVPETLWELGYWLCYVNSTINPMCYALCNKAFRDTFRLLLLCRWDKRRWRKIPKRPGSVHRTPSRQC
Chain of Gonadotropin-releasing hormone receptor (Homo sapiens) (P30968 whole entry, looked up): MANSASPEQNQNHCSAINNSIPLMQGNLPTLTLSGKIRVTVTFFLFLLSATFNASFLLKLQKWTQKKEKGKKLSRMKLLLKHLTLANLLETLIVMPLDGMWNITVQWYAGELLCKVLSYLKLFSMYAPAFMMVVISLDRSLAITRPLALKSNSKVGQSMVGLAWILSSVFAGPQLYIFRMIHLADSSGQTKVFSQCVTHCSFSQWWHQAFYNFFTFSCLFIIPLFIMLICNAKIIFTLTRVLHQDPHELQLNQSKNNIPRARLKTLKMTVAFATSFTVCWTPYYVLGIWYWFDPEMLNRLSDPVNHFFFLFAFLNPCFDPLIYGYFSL
Chain of KiSS-1 receptor (Homo sapiens) (Q969F8 whole entry, looked up): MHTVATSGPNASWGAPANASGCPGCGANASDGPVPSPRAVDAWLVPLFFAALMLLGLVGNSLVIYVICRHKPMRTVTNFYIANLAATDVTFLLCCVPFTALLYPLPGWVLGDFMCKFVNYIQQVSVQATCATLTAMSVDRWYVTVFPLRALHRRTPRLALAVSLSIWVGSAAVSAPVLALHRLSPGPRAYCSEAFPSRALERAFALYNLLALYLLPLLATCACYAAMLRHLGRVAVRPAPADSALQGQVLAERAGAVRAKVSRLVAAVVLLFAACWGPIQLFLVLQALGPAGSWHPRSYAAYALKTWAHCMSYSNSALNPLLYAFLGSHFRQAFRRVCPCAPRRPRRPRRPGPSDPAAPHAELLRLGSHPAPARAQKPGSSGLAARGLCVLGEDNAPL

O=C(CCl)c1ccccc1
inactive: Potency [1] | Potency [3] | Potency [4] | Potency [5] | Potency [6] | Potency [7] | Potency [8] | Potency [9] | Potency [10] | Potency [11] | Potency [12] | Potency [13] | Potency [14] | Potency [15] | Potency [16] | Potency [17] | Potency [18] | Potency [19]
active: Potency [2] 62 µM and 54.5 µM

C#C[C@]1(O)CC[C@H]2[C@@H]3CCC4=CC(=O)CC[C@]4(C)[C@H]3CC[C@@]21C
inactive: Potency [1] | Potency [2] | Potency [3] | Potency [4] | Potency [5] | Potency [6] | Potency [7] | Potency [8] | Potency [9] | Potency [10] | Potency [11] | Potency [15] | Potency [16] | Potency [19]

CCC(=O)O[C@@H]1C=C2CCC3C(CCC4(C)C3CC[C@@H]4OC(=O)CC)C2CC1 (stereo not given in full)
inactive: Potency [1] | Potency [2] | Potency [3] | Potency [4] | Potency [5] | Potency [6] | Potency [7] | Potency [8] | Potency [9] | Potency [10] | Potency [20] | Potency [12] | Potency [13] | Potency [14] | Potency [15] | Potency [16] | Potency [17] | Potency [18] | Potency [19]

CC(C)(C)OOC(C)(C)C
inactive: Potency [1] | Potency [2] | Potency [3] | Potency [4] | Potency [5] | Potency [6] | Potency [7] | Potency [8] | Potency [9] | Potency [10] | Potency [20] | Potency [12] | Potency [13] | Potency [14] | Potency [15] | Potency [16] | Potency [17] | Potency [18] | Potency [19]

Cc1cccc(N)c1C
inactive: Potency [1] | Potency [2] | Potency [3] | Potency [4] | Potency [5] | Potency [6] | Potency [7] | Potency [8] | Potency [9] | Potency [10] | Potency [11] | Potency [20] | Potency [14] | Potency [15] | Potency [16] | Potency [18] | Potency [19]

O=[N+]([O-])c1ccc(Oc2ccc(Cl)cc2Cl)cc1
inactive: Potency [1] | Potency [2] | Potency [3] | Potency [4] | Potency [5] | Potency [6] | Potency [7] | Potency [8] | Potency [9] | Potency [10] | Potency [20] | Potency [12] | Potency [13] | Potency [14] | Potency [15] | Potency [16] | Potency [17] | Potency [18] | Potency [19]

CC(C)(O)C(=O)Nc1ccc([N+](=O)[O-])c(C(F)(F)F)c1
inactive: Potency [1] | Potency [2] | Potency [3] | Potency [4] | Potency [5] | Potency [6] | Potency [7] | Potency [8] | Potency [9] | Potency [10] | Potency [20] | Potency [12] | Potency [13] | Potency [14] | Potency [17] | Potency [19]

N#Cc1cc(Br)c(O)c(Br)c1
inactive: Potency [1] | Potency [2] | Potency [3] | Potency [4] | Potency [5] | Potency [6] | Potency [7] | Potency [8] | Potency [9] | Potency [10] | Potency [20] | Potency [12] | Potency [13] | Potency [14] | Potency [16] | Potency [17] | Potency [19]

BrCC(Br)c1ccccc1 (stereo not given)
inactive: Potency [1] | Potency [2] | Potency [3] | Potency [4] | Potency [5] | Potency [6] | Potency [7] | Potency [8] | Potency [9] | Potency [10] | Potency [13] | Potency [14] | Potency [15] | Potency [16] | Potency [17] | Potency [18] | Potency [19]

CCCCCCCCCCCC#N
inactive: Potency [1] | Potency [2] | Potency [3] | Potency [4] | Potency [5] | Potency [6] | Potency [7] | Potency [9] | Potency [10] | Potency [20] | Potency [12] | Potency [13] | Potency [14] | Potency [15] | Potency [16] | Potency [17] | Potency [18] | Potency [19]
inactive and 42.3 µM (active): Potency [8]

C[N+](=O)[O-]
inactive: Potency [1] | Potency [2] | Potency [3] | Potency [4] | Potency [5] | Potency [6] | Potency [7] | Potency [8] | Potency [9] | Potency [10] | Potency [20] | Potency [12] | Potency [13] | Potency [14] | Potency [15] | Potency [16] | Potency [17] | Potency [18] | Potency [19]

COC(=O)c1c(C(F)F)nc(C(F)(F)F)c(C2=NCCS2)c1CC(C)C
inactive: Potency [1] | Potency [2] | Potency [3] | Potency [4] | Potency [5] | Potency [6] | Potency [7] | Potency [8] | Potency [9] | Potency [10] | Potency [20] | Potency [12] | Potency [13] | Potency [14] | Potency [15] | Potency [16] | Potency [17] | Potency [18] | Potency [19]

Brc1c(Br)c(Br)c(Br)c(Br)c1Br
inactive: activity change, negative = cytotoxicity [1] 1.17% [at 8.39 µM] | activity, positive = activation [2] 1.37% [at 8.39 µM] | activity change [3] 0.959% [at 5.22 µM, stronger effect = higher value] | activation [4] -5.73% [at 6.97 µM] | activation [5] 0.0498% [at 5.23 µM] | activation [6] 1.36% [at 5.99 µM] | activation [7] -3.05% [at 5.99 µM] | activity change, negative = cytotoxicity [8] -1.65% [at 5.99 µM] | activity change, negative = cytotoxicity [9] 2.93% [at 5.99 µM] | activity change, negative = cytotoxicity [10] -11.2% [at 5.99 µM] | activity, negative = inhibition [20] -11.3% [at 5.62 µM] | activation [12] -1.65% [at 7.02 µM] | activity, negative = inhibition [13] 23.8% [at 5.58 µM] | activation [14] -0.148% [at 6.97 µM] | activation [15] -0.136% [at 8.39 µM] | activity change, negative = inhibition [16] -5.46% [at 8.39 µM] | activity change, negative = inhibition [17] -9.58% [at 8.39 µM] | activation [18] -0.47% [at 8.39 µM] | activity change, negative = inhibition [19] -0.734% [at 8.38 µM]

C=C1CC[C@@]2(O)[C@H]3Cc4ccc(O)c5c4[C@@]2(CCN3CC2CC2)[C@H]1O5
inactive: Potency [1] | Potency [2] | Potency [3] | Potency [4] | Potency [5] | Potency [6] | Potency [7] | Potency [8] | Potency [9] | Potency [10] | Potency [20] | Potency [12] | Potency [13] | Potency [16] | Potency [17] | Potency [18] | Potency [19]
